These results are taken from PubChem BioAssay (NCI).

About 83,000 compounds went through this panel and 20% of them were active in at least one assay; those are over-represented in the sample as a whole.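 Growth was measured after 48 h exposure to one concentration of compound in 96-well plates. Values under 10 count as active.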 Values without a mark were called inactive. Calls of active or inactive are those of the source.

Test systems include NCI-H23 lung; NCI-H226 lung; NCI-H322M lung; HOP-62 NSCLC; NCI-H460 lung; HOP-92 NSCLC; NCI-H522 lung; A549/ATCC NSCLC; 786-0 renal; COLO 205 colon; DU-145 prostate; K-562 leukemia; MALME-3M melanoma; MDA-MB-231 breast; RXF 393 renal; SF-268 CNS; SF-295 CNS; SF-539 CNS; UACC-257 melanoma; M14 melanoma.
What all share (test): NCI-60 one-dose screen, 48 h (100 = growth as untreated, 0 = no growth, -100 = all killed)
Common to all, as to conditions: 10 µM unless noted

As for `CCCCCCC/C=N/NC(=O)c1ccc(-n2cc(-c3ccccc3)nn2)cc1`, the growth with NCI-H23 lung is 87.6%; with NCI-H226 lung, 85.2%; in the test on NCI-H322M lung, 86.3%; with HOP-62 NSCLC, 95.8%; in the test on NCI-H460 lung, 98.4%; in the test with HOP-92 NSCLC it was 87.1%. The growth in the test on NCI-H522 lung was 79.9%; in the test on A549/ATCC NSCLC, 96%; in the test on 786-0 renal, 92.2%; in the test on COLO 205 colon, 110%; with DU-145 prostate, 96.1%; in the test on K-562 leukemia, 79.7%. For the same compound, the growth in the test on MALME-3M melanoma is 78.1%; in the test on MDA-MB-231 breast, 74.3%; with RXF 393 renal, 83.5%; with SF-268 CNS it was 90.1%; with SF-295 CNS, 87.8%; in the test with SF-539 CNS, 96.5%. For the same compound, the growth in the test with UACC-257 melanoma was 100%; with M14 melanoma, 80.7%.
`CN1CCN(Cc2ccc(NC(=O)c3cncc(C#Cc4c(N)ncc5c(F)cccc45)c3)cc2C(F)(F)F)CC1`: the growth in the test with NCI-H23 lung is -66.3% (active); with NCI-H226 lung, 14%; with NCI-H322M lung, -23.7% (active); in the test with HOP-62 NSCLC, -80.2% (active); with NCI-H460 lung, -48% (active); in the test with HOP-92 NSCLC, -58.8% (active). Moreover, the growth with NCI-H522 lung is -76% (active); in the test on A549/ATCC NSCLC, -90.6% (active); in the test on 786-0 renal it was -79% (active); with COLO 205 colon, -83.6% (active); with DU-145 prostate, -90.3% (active); with K-562 leukemia it was -66.9% (active). The growth in the test on MALME-3M melanoma is -74.3% (active); with MDA-MB-231 breast, -89.6% (active); in the test on RXF 393 renal, -91.5% (active); with SF-268 CNS, -63.6% (active); with SF-295 CNS it was -70.6% (active); with SF-539 CNS, -95.4% (active). The growth with UACC-257 melanoma is -73% (active); with M14 melanoma it was -66% (active).
With `O=c1ccc2c(ccc3ncccc32)o1`, the growth in the test on NCI-H23 lung was 106%; in the test on NCI-H226 lung, 104%; in the test on NCI-H322M lung, 101%; in the test with HOP-62 NSCLC, 109%; in the test with NCI-H460 lung, 113%; with HOP-92 NSCLC, 112%. Besides, the growth is 96% with NCI-H522 lung; 98.2% in the test with A549/ATCC NSCLC; 110% in the test with 786-0 renal; 107% in the test on COLO 205 colon; 117% with DU-145 prostate; 113% in the test with K-562 leukemia. Also, the growth in the test with MALME-3M melanoma was 121%; with MDA-MB-231 breast, 120%; in the test with RXF 393 renal, 95%; with SF-268 CNS, 113%; with SF-295 CNS, 90.4%; with SF-539 CNS, 106%. Also, the growth is 110% with UACC-257 melanoma and 128% in the test with M14 melanoma.
On to `O=C(Oc1ccccc1)c1cc(O)c(O)c(O)c1`, for which the growth in the test on NCI-H23 lung is 72.3%; in the test with NCI-H226 lung, 89.8%; in the test on NCI-H322M lung, 54.8%; in the test on HOP-62 NSCLC, 54.9%; with NCI-H460 lung, 28%; in the test on HOP-92 NSCLC it was 79.6%. Moreover, the growth was 53.3% with NCI-H522 lung; 68.9% with A549/ATCC NSCLC; 55% with 786-0 renal; 99.2% with COLO 205 colon; 76.2% in the test on DU-145 prostate; 50.8% in the test with K-562 leukemia. Also, the growth with MALME-3M melanoma is 88%; with MDA-MB-231 breast, 63.4%; with RXF 393 renal it was 110%; in the test on SF-268 CNS, 59.7%; in the test on SF-295 CNS it was 73.5%; with SF-539 CNS, 54%. Also, the growth with UACC-257 melanoma was 112%; in the test with M14 melanoma it was 68.4%.
As for `Cc1nc2sc(C(=O)Nc3ccccc3)c(N)c2cc1C(O)c1ccccc1` (stereo not given), the growth was 33.5% with NCI-H23 lung; 64% with NCI-H226 lung; 56.3% in the test with NCI-H322M lung; 39.6% in the test with HOP-62 NSCLC; 4.01% (active) in the test with NCI-H460 lung; 63.7% in the test on HOP-92 NSCLC. Besides, the growth with NCI-H522 lung was 12.8%; in the test on A549/ATCC NSCLC, 24.4%; with 786-0 renal, 40.8%; in the test on COLO 205 colon, -8.82% (active); in the test on DU-145 prostate, 18.1%; in the test with K-562 leukemia, 7.04% (active). For the same compound, the growth is 60.8% in the test with MALME-3M melanoma; 16.7% in the test with MDA-MB-231 breast; 40% in the test with RXF 393 renal; 47.9% in the test on SF-268 CNS; 4.69% (active) with SF-295 CNS; -5.44% (active) with SF-539 CNS. The growth in the test on UACC-257 melanoma is 72.5%; in the test on M14 melanoma, 20.3%.
`CCCCCC(C)(O)C(C(=O)O)c1ccccc1` (stereo not given): the growth with NCI-H23 lung was 107%; in the test with NCI-H226 lung it was 104%; with NCI-H322M lung, 104%; with HOP-62 NSCLC it was 101%; in the test with NCI-H460 lung it was 109%; with HOP-92 NSCLC it was 94.1%. Besides, the growth in the test on NCI-H522 lung was 95%; in the test with A549/ATCC NSCLC it was 99.6%; with 786-0 renal, 99.2%; in the test with COLO 205 colon it was 118%; in the test with DU-145 prostate, 114%; in the test on K-562 leukemia it was 121%. Besides, the growth was 93.9% in the test with MALME-3M melanoma; 102% in the test on MDA-MB-231 breast; 110% in the test with RXF 393 renal; 107% in the test with SF-268 CNS; 103% in the test with SF-295 CNS; 95.4% in the test on SF-539 CNS. Moreover, the values for the growth in the test with UACC-257 melanoma and in the test with M14 melanoma were 102% and 96.7%, respectively.
For the compound `Cn1cc(-c2nc(-c3c[nH]c4ccncc34)cs2)c2cc(F)ccc21`, the growth in the test with NCI-H23 lung is -55.9% (active); with NCI-H226 lung, 57.9%; in the test with NCI-H322M lung, -75% (active); in the test with HOP-62 NSCLC it was -85.6% (active); in the test with NCI-H460 lung, -70.5% (active); in the test on HOP-92 NSCLC, -89.5% (active). Further, the growth is -66.1% (active) in the test with NCI-H522 lung; -79.6% (active) in the test on A549/ATCC NSCLC; -92.5% (active) in the test with 786-0 renal; -74.1% (active) in the test on COLO 205 colon; -98.1% (active) with DU-145 prostate; -53.6% (active) with K-562 leukemia. Besides, the growth in the test on MALME-3M melanoma is -88.9% (active); in the test on MDA-MB-231 breast it was -90.7% (active); with RXF 393 renal, -94.7% (active); in the test with SF-268 CNS, -80.1% (active); in the test with SF-295 CNS, -85.9% (active); in the test on SF-539 CNS it was -97.1% (active). Besides, the growth is -73.1% (active) in the test with UACC-257 melanoma and -87.3% (active) with M14 melanoma.
As to `CCNc1nc(-c2ccc(Cl)c(OC)c2)c(-c2ccnc(NCCNS(=O)(=O)c3ccc(Cl)cc3)n2)s1`, the growth was 26.2% in the test with NCI-H23 lung; 20.8% in the test with NCI-H226 lung; 44.9% with NCI-H322M lung; 21.5% in the test with HOP-62 NSCLC; 17.1% with NCI-H460 lung; -2.89% (active) in the test with HOP-92 NSCLC. Besides, the growth is -25.5% (active) in the test with NCI-H522 lung; 27.6% in the test with A549/ATCC NSCLC; 6.16% (active) in the test on 786-0 renal; 26.2% in the test on COLO 205 colon; 44.3% in the test on DU-145 prostate; 18.3% in the test with K-562 leukemia. Moreover, the growth with MALME-3M melanoma is 46.2%; in the test on MDA-MB-231 breast, 0.973% (active); in the test with RXF 393 renal, 18.9%; in the test with SF-268 CNS it was 37%; with SF-295 CNS it was 17.2%; with SF-539 CNS, 38.3%. In addition, the growth was 50.4% in the test with UACC-257 melanoma and 29.7% in the test with M14 melanoma.
